The target in test [1] is 6-phosphogluconate dehydrogenase, decarboxylating (Homo sapiens) (UniProt P52209). The test is described as follows: inhibition of human phosphogluconate dehydrogenase – biochemical, recombinant enzyme, NADPH absorbance, primary screen (AID 1159550;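 active = at least 20% inhibition of 6-phosphogluconate dehydrogenase activity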). Conditions: recombinant 6PGD, NADPH absorbance 341 nm; at 10 µM; stronger effect = higher value.
Test [2] in a line: viability loss in pontine glioma line – cell-based, SU-DIPG-XVII, MIPE5.0, CellTiter-Glo, qHTS, dose response (AID 1347060; cut-off not given, nearly all actives have AC50 up to about 26 µM). Conditions: CellTiter-Glo ATP luminescence. Background: ATP-based viability assays read luminescence as a measure of living cells.
The nature of test [3]: viability loss in pontine glioma line – cell-based, JHH-DIPG-1, MIPE4.0, CellTiter-Glo, qHTS, dose response (AID 1347062; cut-off not given, nearly all actives have AC50 up to about 27 µM). Particulars: JHH-DIPG-1 viability, CellTiter-Glo ATP luminescence.
Test [4] can be described thus: viability loss in pontine glioma line – cell-based, SU-DIPG-IV, MIPE4.0, CellTiter-Glo, qHTS, dose response (AID 1347063).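 Also: compound exposure lasted 48 hours before the viability readout.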 Conditions: CellTiter-Glo ATP luminescence.
Test [5] is described as follows: viability loss in pontine glioma line – cell-based, SU-DIPG-XIII, MIPE5.0, CellTiter-Glo, qHTS, dose response (AID 1347064; cut-off not given, nearly all actives have AC50 up to about 23 µM). Conditions: CellTiter-Glo ATP luminescence.
The nature of test [6]: viability loss in pontine glioma line – cell-based, SU-DIPG-XXV, MIPE5.0, CellTiter-Glo, qHTS, dose response (AID 1347065; cut-off not given, nearly all actives have AC50 up to about 26 µM;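 also: cells exposed to compound for 48 hours before ATP readout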). Conditions: CellTiter-Glo ATP luminescence.
The nature of test [7]: growth inhibition of DIPG cells – cell-based, MIPE4.0 library, CellTiter-Glo luminescence, qHTS (AID 1347066).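 Also: cells exposed to compound for 48 hours before readout.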 Conditions: SU-DIPG-VI viability, CellTiter-Glo ATP luminescence.
A short description of test [8]: JHH-DIPG-1 glioma cell viability, MIPE5.0 library, CellTiter-Glo luminescence, qHTS (AID 1347067; cut-off not given, nearly all actives have AC50 up to about 26 µM;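 also: cells exposed to compound for 48 hours before readout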). Particulars: JHH-DIPG-1 glioma viability, CellTiter-Glo ATP luminescence.
Test [9] in a line: growth inhibition of DIPG cells – cell-based, MIPE5.0 library, qHTS (AID 1347068; cut-off not given, nearly all actives have IC50 up to about 30 µM). Conditions: SU-DIPG-XXV viability. On the technique in general: Quantitative high-throughput screening tests each substance at several concentrations.
The nature of test [10]: MELAS cybrid and Rieske KO viability enhancers – cell-based, MELAS cybrids, Rieske KO mouse fibroblasts, CellTiter-Glo, primary screen (AID 1508586;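 active = mean z-score across replicates of 1.96 or higher in either the MELAS or the Rieske mutant cell line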;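 also: z relative to plate mean and SD of compound and empty wells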). Conditions: low glucose.
Test [11] concerns the target NAD(+) hydrolase SARM1 (Homo sapiens) (UniProt Q6SZW1). The experiment in a line: blocking NAD cleavage by SARM1 SAM-TIR – cell lysate, NAD-Glo luminescence (AID 1508614;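 active = compound whose remaining NAD level is above about 45 nM, limit read from the data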;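 also: higher remaining NAD means stronger inhibition of SARM1 NADase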). Conditions: SAM-TIR HEK293T lysate NADase, at 1 µM, stronger effect = higher value.
In test [12] the target is Mitogen-activated protein kinase 7 (Homo sapiens) (UniProt Q13164). The experiment in a line: Gal4-ERK5 driven luciferase induction – cell-based, HTS, primary screen (AID 1508626;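 active = luciferase signal above three times the same-plate solvent-only control wells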;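 also: luciferase driven by Gal4-ERK5 fusion binding five Gal4 sites before minimal TATA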). Conditions: HeLa Gal4-ERK5 transactivation, 18 h, at 5 µM, stronger effect = higher value.
Chain of Mitogen-activated protein kinase 7 (Homo sapiens) (Q13164 whole entry, looked up, the tested form may be a part): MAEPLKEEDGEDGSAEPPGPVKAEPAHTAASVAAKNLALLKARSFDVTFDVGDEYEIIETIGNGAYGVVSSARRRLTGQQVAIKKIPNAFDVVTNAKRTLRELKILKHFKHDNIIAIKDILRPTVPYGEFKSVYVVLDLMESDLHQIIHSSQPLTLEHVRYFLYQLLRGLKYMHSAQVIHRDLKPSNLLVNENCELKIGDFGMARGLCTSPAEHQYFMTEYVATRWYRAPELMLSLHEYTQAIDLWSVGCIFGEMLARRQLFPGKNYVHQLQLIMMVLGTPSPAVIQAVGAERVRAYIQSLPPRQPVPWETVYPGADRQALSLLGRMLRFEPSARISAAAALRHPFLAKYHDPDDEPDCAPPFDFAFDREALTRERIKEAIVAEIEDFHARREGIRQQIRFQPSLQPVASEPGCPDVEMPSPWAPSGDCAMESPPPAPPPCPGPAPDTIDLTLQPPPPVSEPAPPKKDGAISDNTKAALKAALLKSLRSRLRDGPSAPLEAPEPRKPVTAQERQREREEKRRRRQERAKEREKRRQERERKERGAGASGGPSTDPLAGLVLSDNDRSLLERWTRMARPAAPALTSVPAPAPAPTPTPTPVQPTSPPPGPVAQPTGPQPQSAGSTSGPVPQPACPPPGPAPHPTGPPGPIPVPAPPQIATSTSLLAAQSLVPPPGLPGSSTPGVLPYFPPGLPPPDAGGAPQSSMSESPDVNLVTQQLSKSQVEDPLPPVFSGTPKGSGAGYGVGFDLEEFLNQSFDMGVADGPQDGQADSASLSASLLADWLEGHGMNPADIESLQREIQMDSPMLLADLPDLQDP
The nature of test [13]: compounds altering circadian rhythm period length – cell-based, LOPAC library, luminescence reporter (AID 2774; call rule not given here;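 also: values are relative to mean of DMSO wells on each plate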). Conditions: circadian reporter cells, at 7 µM, actives lie on both sides.
Test [14] can be described thus: compounds altering viability of human ES cells (AID 493140; call rule not given here;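 also: cells exposed to compounds for four days before counting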). Conditions: human embryonic stem cell survival screen; stronger effect = higher value.
Test [15] is described as follows: P. berghei load reduction in hepatocytes – cell-based, HepG2, luciferase luminescence, HepG2 viability, primary screen (AID 624349; in the data active = parasite load remaining mostly below about 12%, no sharp cut-off; inactive = mostly above about 10%;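 also: 100% = mean of DMSO negative control wells on the same plate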). Particulars: P. berghei liver stage in HepG2, luciferase luminescence, concentration not given here; parasite load remaining: stronger effect = lower value; viability: measured here: HepG2 viability without parasites.
The test system of test [16] is Hepatitis C virus NS3 helicase. The test is described as follows: blockers of NS3h binding to ssDNA – biochemical, fluorescence polarization, LOPAC1280 library, primary screen (AID 687035; in the data active = inhibition above about 37%). Particulars: Purified HCV NS3 helicase, Cy5-dT15 ssDNA binding fluorescence polarization; stronger effect = higher value; concentration not given here. In general terms: In fluorescence polarisation assays a small probe gives low polarisation when free and higher when bound to something large.

Test [17] in a line: compounds altering Cy5-DNA-NS3h complex signal – biochemical, LOPAC1280, artefact control for HCV NS3 helicase inhibitor project (AID 687037; call rule not given here). Particulars: Cy5-DNA-NS3h complex fluorescence interference counterscreen.
Test [18] can be described thus: viability loss in pontine glioma line – cell-based, SU-DIPG-XIII, MIPE4.0, CellTiter-Glo, qHTS, dose response (AID 1347061; cut-off not given, nearly all actives have AC50 up to about 37 µM;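 also: cells exposed to compound for 48 hours before readout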). Conditions: CellTiter-Glo ATP luminescence.
The nature of test [19]: viability loss with induced miR-34 in A549 – imaging, A549 dox-inducible miR-34, nuclei and caspase counts, primary screen (AID 1347080;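 active = compounds whose cell count with miR-34 switched on is under 0.7 times the count with it off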). Particulars: A549 miR-34 inducible, Hoechst nuclei count, 48 h.
Test [20] can be described thus: blockers of cellular phospholipid synthesis – cell-based, LOPAC library, screen 4, primary screen (AID 1347384; call rule not given here). Particulars: animal cells, phospholipid biosynthesis inhibition screen; at 10 µM.
Test [21] can be described thus: galactose survival enhancers in mitochondrial complex I cybrids – cell-based, galactose medium, ATP luminescence, primary screen (AID 1645843;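 active = z-score of at least 1.8 in each of two replicates, scored against plate mean and spread of sample wells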;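 also: positive z means more ATP and so rescue of galactose-driven cybrid death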). Conditions: complex I mutant cybrid cells, 72 h, stronger effect = higher value.
For test [22], the target named is ATP-dependent translocase ABCB1 (Homo sapiens) (UniProt P08183). The experiment in a line: P-glycoprotein substrate transport blockade – cell-based (AID 377; in the data active = fluorescence slope change above about 50%). Conditions: MDR1-expressing cells, fluorescent substrate accumulation slope; stronger effect = higher value; concentration not given here.
Chain of ATP-dependent translocase ABCB1 (Homo sapiens) (P08183 whole entry, looked up): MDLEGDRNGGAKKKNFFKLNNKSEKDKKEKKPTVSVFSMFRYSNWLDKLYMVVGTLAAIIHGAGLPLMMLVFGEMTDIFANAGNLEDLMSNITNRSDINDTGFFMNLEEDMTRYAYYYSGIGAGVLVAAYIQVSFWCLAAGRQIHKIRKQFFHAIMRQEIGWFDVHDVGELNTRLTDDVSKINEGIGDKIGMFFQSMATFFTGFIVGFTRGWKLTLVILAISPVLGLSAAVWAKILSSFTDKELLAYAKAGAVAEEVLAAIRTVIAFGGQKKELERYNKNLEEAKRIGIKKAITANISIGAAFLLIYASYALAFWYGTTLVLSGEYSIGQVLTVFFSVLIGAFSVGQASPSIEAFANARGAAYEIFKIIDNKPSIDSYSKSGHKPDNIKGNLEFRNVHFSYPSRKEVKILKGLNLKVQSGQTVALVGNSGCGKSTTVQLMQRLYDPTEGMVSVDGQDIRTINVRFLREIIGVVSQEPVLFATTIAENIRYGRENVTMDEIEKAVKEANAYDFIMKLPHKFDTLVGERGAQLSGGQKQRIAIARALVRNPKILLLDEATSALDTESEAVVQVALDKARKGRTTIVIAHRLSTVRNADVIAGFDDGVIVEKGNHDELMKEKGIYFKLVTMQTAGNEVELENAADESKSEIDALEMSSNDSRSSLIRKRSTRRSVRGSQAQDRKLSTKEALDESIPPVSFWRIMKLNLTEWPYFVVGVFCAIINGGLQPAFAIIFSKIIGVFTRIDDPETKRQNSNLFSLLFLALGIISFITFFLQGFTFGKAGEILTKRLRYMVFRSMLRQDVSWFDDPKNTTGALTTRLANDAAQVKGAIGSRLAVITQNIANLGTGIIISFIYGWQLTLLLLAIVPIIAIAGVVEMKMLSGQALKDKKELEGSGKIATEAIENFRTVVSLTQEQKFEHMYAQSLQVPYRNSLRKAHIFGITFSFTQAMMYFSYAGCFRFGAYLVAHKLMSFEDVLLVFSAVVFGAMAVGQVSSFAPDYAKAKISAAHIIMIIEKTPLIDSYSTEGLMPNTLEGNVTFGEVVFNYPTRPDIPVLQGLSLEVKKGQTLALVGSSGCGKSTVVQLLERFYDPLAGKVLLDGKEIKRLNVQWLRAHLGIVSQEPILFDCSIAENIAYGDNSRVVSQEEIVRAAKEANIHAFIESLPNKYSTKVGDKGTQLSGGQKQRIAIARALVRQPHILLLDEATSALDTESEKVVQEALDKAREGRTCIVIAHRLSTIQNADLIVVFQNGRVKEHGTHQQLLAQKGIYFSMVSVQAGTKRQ
Setting [23] is: MELAS cybrid survival, CellTiter-Glo 48 h, stronger effect = higher value.
Where [24] appears, read: Rieske KO mouse fibroblast survival, CellTiter-Glo 72 h.
The mark [25] stands for this setting: stronger effect = lower value, cell number ratio, induced over uninduced.
Where [26] appears, read: measured here: relative caspase fold change +Dox/-Dox.
Setting [27] is: measured here: total cells with miR-34 induction, stronger effect = lower value.
Setting [28] is: measured here: total cells without miR-34 induction.

“And” between values parts separate entries of the source, which are not always exact repeats. Equal values may be shown once. Inconclusive results are not listed. The source made the active and inactive calls. Unless noted, the limit is not given here; nearly all actives have AC50 up to about 30 µM.

Chain of 6-phosphogluconate dehydrogenase, decarboxylating (Homo sapiens) (P52209 whole entry, looked up): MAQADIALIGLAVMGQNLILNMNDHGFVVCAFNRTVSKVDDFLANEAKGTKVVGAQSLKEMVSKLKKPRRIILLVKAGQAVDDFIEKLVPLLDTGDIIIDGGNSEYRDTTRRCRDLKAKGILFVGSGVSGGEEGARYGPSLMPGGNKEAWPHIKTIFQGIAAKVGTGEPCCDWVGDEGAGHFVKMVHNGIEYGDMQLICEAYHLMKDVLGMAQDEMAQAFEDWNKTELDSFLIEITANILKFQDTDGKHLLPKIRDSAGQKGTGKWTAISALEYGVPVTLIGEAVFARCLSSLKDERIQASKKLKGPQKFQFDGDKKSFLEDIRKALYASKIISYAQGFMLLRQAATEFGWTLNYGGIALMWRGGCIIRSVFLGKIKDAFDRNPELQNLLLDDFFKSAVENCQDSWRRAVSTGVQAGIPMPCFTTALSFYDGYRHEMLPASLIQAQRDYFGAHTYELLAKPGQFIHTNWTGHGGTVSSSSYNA
Chain of NAD(+) hydrolase SARM1 (Homo sapiens) (Q6SZW1 whole entry, looked up, the tested form may be a part): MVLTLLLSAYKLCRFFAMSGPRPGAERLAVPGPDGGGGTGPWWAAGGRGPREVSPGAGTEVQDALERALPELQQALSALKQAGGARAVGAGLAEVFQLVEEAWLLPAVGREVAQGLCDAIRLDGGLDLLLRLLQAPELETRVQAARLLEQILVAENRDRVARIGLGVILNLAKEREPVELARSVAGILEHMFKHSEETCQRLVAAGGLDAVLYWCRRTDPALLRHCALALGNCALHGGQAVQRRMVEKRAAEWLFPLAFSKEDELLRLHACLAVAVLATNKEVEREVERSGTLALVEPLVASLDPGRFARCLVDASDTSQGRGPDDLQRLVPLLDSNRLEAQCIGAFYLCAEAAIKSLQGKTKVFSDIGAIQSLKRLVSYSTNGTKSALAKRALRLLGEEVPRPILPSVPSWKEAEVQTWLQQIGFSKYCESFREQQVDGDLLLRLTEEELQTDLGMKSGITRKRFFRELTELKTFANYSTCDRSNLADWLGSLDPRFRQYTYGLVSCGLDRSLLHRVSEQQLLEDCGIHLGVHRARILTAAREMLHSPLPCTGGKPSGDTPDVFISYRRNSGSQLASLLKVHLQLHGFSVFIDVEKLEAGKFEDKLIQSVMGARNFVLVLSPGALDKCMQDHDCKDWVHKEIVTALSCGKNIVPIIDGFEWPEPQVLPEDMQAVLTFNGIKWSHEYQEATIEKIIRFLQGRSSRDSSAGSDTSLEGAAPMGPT

For the compound `COc1ccc(-c2cc(=O)c3c(O)cc(O[C@@H]4O[C@H](CO[C@@H]5O[C@@H](C)[C@H](O)[C@@H](O)[C@H]5O)[C@@H](O)[C@H](O)[C@H]4O)cc3o2)cc1O`, the inhibition (in general, the relative decrease from the control value, in per cent) in [1] is 7.55% (inactive). In addition, the compound was classed as inactive in test [2], in test [3], in [4], in test [5], in [6] and in test [7]. Moreover, the call in test [8] and in test [9] was inactive. Moreover, the z-score is 0.526 (inactive) in test [10] (setting [23]) and 0.0112 in [10] (setting [24]). Also, the remaining NAD in test [11] is 10 nM (inactive). Also, in test [12], the luciferase signal is 80 AU (inactive).
`CN[C@H](CC(C)C)C(=O)N[C@H]1C(=O)N[C@@H](CC(N)=O)C(=O)N[C@H]2C(=O)N[C@H]3C(=O)N[C@H](C(=O)N[C@H](C(=O)O)c4cc(O)cc(O)c4-c4cc3ccc4O)[C@H](O)c3ccc(c(Cl)c3)Oc3cc2cc(c3O[C@@H]2O[C@H](CO)[C@@H](O)[C@H](O)[C@H]2O[C@H]2C[C@](C)(N)[C@H](O)[C@H](C)O2)Oc2ccc(cc2Cl)[C@H]1O`: the period change in test [13] is -0.05 h (inactive). Besides, in test [14], the survival was 13.8 (inactive). Besides, the parasite load remaining in test [15] was 70.2% (inactive). The viability (commonly a read-out of living cells in per cent, often relative to untreated cells) in [15] worked out at 74.3%. Besides, the inhibition in [16] is -5% (inactive); in [1], 3.51% (inactive). For the same compound, the fluorescence ratio (interference) in test [17] was 1 (inactive). In addition, the call in [2], in test [18], in test [3], in [4], in test [6] and in test [8] was inactive. The outcome in [9] and in test [20] was inactive. The fold change in test [19] (setting [25]) was 0.946 (inactive); in test [19] (setting [26]), 1.32. Moreover, the cell count in [19] (setting [27]) worked out at 9810; in [19] (setting [28]), 10400. The remaining NAD in [11] was 10 nM (inactive). Moreover, the luciferase signal in test [12] was 68 AU (inactive). The z-score in test [21] is 0.26 (inactive).
As for `COc1ccc(CCC(=O)c2c(O)cc(O[C@@H]3O[C@H](CO)[C@@H](O)[C@H](O)[C@H]3O[C@@H]3O[C@@H](C)[C@H](O)[C@@H](O)[C@H]3O)cc2O)cc1O`, the inhibition in [1] is -14.9% (inactive). The AC50 (as a rule, the concentration at which the activity in the assay is half-maximal) in test [18] is 2350 nM (active). Moreover, the compound was called inactive in test [3], in test [4] and in test [7]. The luciferase signal in test [12] was 36 AU (inactive).
Take `COc1c(O)cc2c(c1O)[C@@H]1O[C@H](CO)[C@@H](O)[C@H](O)[C@H]1OC2=O`: the inhibition in test [1] was 2.56% (inactive). In addition, the compound was classed as inactive in test [18], in test [3], in test [4] and in test [7]. Besides, the luciferase signal in [12] is 48 AU (inactive).
For `C[C@H]1C[C@H]2[C@@H]3CCC4=CC(=O)C=C[C@]4(C)[C@@]3(F)[C@@H](O)C[C@]2(C)[C@@]1(O)C(=O)CO`, the fluorescence slope change in test [22] is 18% (inactive). In addition, in test [14], the survival was 9.67 (inactive). Moreover, the parasite load remaining in test [15] was 183% (inactive) and 101% (inactive). Moreover, the viability in test [15] is 104% and 71.8%. The inhibition in test [1] was -0.85% (inactive). Also, the outcome in test [18], in [3], in test [4] and in [7] was inactive. The fold change is 0.813 (inactive) in test [19] (setting [25]) and 1.45 in [19] (setting [26]). In addition, the cell count in [19] (setting [27]) was 6320; in [19] (setting [28]) it was 7770. Also, the figures for the z-score in test [10] (setting [23]) and in [10] (setting [24]) were -0.582 (inactive) and -0.299, respectively. Further, the remaining NAD in test [11] is 10 nM (inactive). Moreover, the luciferase signal in test [12] is 80 AU (inactive).

The record behind these values is PubChem BioAssay.
